Assay results as given in PubChem BioAssay AID1523 (The Scripps Research Institute Molecular Screening Center, 2009).
The list shows a part of the results. Calls of active or inactive are those of the source. Rule as the data show it: active = activation above about 12%; inactive = the rest. Non-standard residues stand in square brackets, D forms with d. Residues, ends and D or L forms follow the SMILES beside them. ξ: configuration not given here. ξM = CSCCC(N)C(=O)O

Molecular target: Sphingosine 1-phosphate receptor 4 (Homo sapiens) (UniProt O95977)
Sequence (O95977 whole entry, looked up): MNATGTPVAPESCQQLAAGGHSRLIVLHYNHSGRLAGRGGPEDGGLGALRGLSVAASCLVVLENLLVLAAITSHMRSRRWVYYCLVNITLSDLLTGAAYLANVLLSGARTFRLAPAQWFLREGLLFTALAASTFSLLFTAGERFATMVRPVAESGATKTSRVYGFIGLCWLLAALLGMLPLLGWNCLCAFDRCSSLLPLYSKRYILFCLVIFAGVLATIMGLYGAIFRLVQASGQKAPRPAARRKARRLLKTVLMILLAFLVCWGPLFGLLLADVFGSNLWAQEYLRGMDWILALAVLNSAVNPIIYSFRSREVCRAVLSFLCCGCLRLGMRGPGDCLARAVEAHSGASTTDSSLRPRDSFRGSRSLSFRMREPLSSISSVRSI
Assay: activators of human S1P4 signalling – cell-based, high throughput, confirmation (AID 1523);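 also: 0% = vehicle and 100% = full reference agonist response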
Conditions: S1P4 agonist cell-based reporter assay; at 4.98 µM; active compounds read high

activation, inactive:
CC(C)C(c1nnnn1C(C)(C)C)N1CCN(Cc2cccnc2)CC1 (stereo unspecified) -2.62%, O=C(COC(=O)c1cc([N+](=O)[O-])ccc1NCc1ccccc1)NC1CCCCC1 -2.43%, O=C(CSc1ccc(-c2ccc(F)cc2)nn1)Nc1ccc2c(c1)OCCO2 -1.49%, O=C(CSc1nnc(Nc2ccccc2)s1)Nc1cccnc1Cl -0.71%, CCC(=O)/C(=C(/O)c1ccccc1)c1nc2ccccc2[nH]1 -1.45%, Cc1cc(NC(=O)c2cc(-c3cccs3)on2)nn1Cc1ccc(Cl)cc1 -0.63%, Cc1cc(C)nc(N(C#N)CC(=O)Nc2ccccc2)n1 -0.69%, O=C(COC(=O)Cc1ccc(F)cc1)Nc1cc(S(=O)(=O)N2CCOCC2)ccc1N1CCCC1 -0.73%, COc1ccc(N2C(=O)C(Cc3ccccc3)NC2=S)cc1 (stereo unspecified) -1.44%, CCC(C)NC(=O)C1c2ccccc2Oc2ccccc21 (stereo unspecified) 0.12%, O=[N+]([O-])c1cccc(Nc2c3ccccc3nc3ccccc23)c1 6.3%, CCOc1ccc(-c2nnc(-c3ccco3)o2)cc1 -1%, CC(Oc1ccc(Br)cc1Br)C(=O)NC1CCCC1 (stereo unspecified) -1.69%, COC(=O)CNC(=O)C(CCSC)NC(C)=O (stereo unspecified) (Ac-[ξM]-Gly-OMe) -1.87%, COc1ccc(C2CC(c3cccs3)=NN2c2ccc(F)cc2)cc1OC (stereo unspecified) 10.7%, CC1CCCC(NC(=O)COC(=O)[C@@H]2CC(O)CN2S(=O)(=O)c2ccc3c(c2)OCCO3)C1C (stereo partly specified) -1.06%
